Bioassay records: PubChem, several laboratories
This is a sample that favours compounds with a hit; in the whole collection about 2.4% have one here.
eIF4H FP inh: human eIF4H binding inhibitors, primary screen, translation initiation inhibitor project, biochemical, uHTS, fluorescence polarization; AID 2012, 2009; Eukaryotic translation initiation factor 4H (Homo sapiens), Q15056; eIF4H fluorescence polarization binding assay; 290,000 tested, 0.94% active; inhibition, % at 35 µM;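 further: calls also rest on retests at 20 µM and on dose response follow-up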
Efa HMGR inh: inhibitors of E. faecalis class II HMGR, primary screen, biochemical, Enterococcus faecalis; HMG-CoA reductase (Enterococcus faecalis, mvaE); purified E. faecalis HMGR, NADPH absorbance 340 nm kinetic; inhibition, % at 10 µM; 190,000 tested, 0.41% active; AID 1066, 2008;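 active means inhibition above a set limit, the median over all tested compounds plus 3 SD, cut at about 9.5% in these data; inconclusive means no clear call, values can overlap the other calls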;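 further: enzyme runs in reverse so mevalonate oxidation gives rising NADPH absorbance; 0% = complete reaction with DMSO and 100% = background rate lacking mevalonate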
PHOSPHO1 inh: PubChem AID 1565 | 290,000 tested, 1.1% active | recombinant PHOSPHO1, absorbance phosphatase assay | inhibition, % at 13.3 µM | Phosphoethanolamine/phosphocholine phosphatase (Homo sapiens), Q8TCT1; in the data active means inhibition above about 60%
Target sequence (Q8TCT1 whole entry, looked up): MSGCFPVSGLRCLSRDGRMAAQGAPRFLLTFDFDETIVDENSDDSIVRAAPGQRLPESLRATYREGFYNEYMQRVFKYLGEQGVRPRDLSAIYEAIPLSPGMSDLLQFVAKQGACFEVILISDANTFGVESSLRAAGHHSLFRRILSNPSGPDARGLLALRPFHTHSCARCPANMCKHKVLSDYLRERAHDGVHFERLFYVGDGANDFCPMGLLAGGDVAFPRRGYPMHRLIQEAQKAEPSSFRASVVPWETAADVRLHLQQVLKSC
PABP1 MLLE inh: inhibitors of PABP1 MLLE–PAM2 peptide binding, primary screen, biochemical, fluorescence polarization, FITC-PAM2, GST-MLLE | inhibition, % at 20 µM | 360,000 tested, 0.36% active; in the data active means inhibition above about 35%, passing the limit was not always enough;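 further: plate controls were DMSO wells with GST-MLLE for no effect and wells lacking GST-MLLE protein for full effect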
PABP FP inh: PABP poly(A) RNA binding inhibitors, primary screen, biochemical, fluorescence polarization, uHTS; Polyadenylate-binding protein 1 (Homo sapiens), P11940; 290,000 tested, 1% active; calls only at 35 µM;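 further: calls also rest on retests at 20 µM and on dose response follow-up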
* hit, by the source's call; i = inactive; ? = inconclusive; / = not tested or not shown; + = active, no number. Unless noted, how the calls were made is not given here.

SMILES | eIF4H FP inh | Efa HMGR inh | PHOSPHO1 inh | PABP1 MLLE inh | PABP FP inh
COc1ccc(N=C2NN=C(c3ccc4c(c3)OCCO4)CS2)cc1 | 0 | 2 | 98* | -93 | i
CCCC[n+]1ccn(-c2nc3ccccc3nc2[N-]S(=O)(=O)c2cccs2)c1 | -8 | / | 77* | -13 | i
COc1ccc(N(CCN2C(=O)c3ccccc3C2=O)C(=O)c2cccc([N+](=O)[O-])c2)cc1 | + | -1 | -11 | -9 | +
COc1cccc(Nc2nnc(SCC3CCCCO3)s2)c1 (stereo not given) | -2 | -11 | -16 | -9 | i
COCCn1c(C)cc(C2=NNC(=Nc3ccc(OC)cc3)SC2)c1C | 4 | -2 | -55 | 3 | i
COCCN(C(=O)CSc1ccc2c(c1)OCCO2)c1c(N)n(CC(C)C)c(=O)[nH]c1=O | / | / | / | 42* | /
CC(=O)c1sc2nsc(SCCN3CCCCC3)c2c1N | 11 | / | 70* | 28 | i
O=C1c2cccc3cc([N+](=O)[O-])cc(c23)C(=O)N1CCN1CCCC1 | 81 | / | 27 | 50* | i
Oc1cc(NCc2ccc(F)cc2)cc2cccnc12 | / | / | / | 22 | /
C/C(CC(=O)NCc1ccco1)=N\NC(=O)c1ccc(Cl)cc1Cl | -2 | / | 14 | -9 | i
CCOC(=O)NC(=O)/C(C#N)=C/c1ccc(N(C)C)cc1 | 77 | / | 25 | -139 | +
O=C(CN1C(=O)NC(c2ccccc2)(c2ccccc2)C1=O)N1CCN(c2ccc(F)cc2)CC1 | / | / | / | -9 | /
CCN(CC)c1ccc(NC(=O)Nc2cccc(C(C)=O)c2)cc1 | -18 | -2 | 74* | 25 | i
Cc1c(NC(=S)NC(=O)Cc2ccccc2)cccc1C(=O)O | -1 | -3 | 10 | 16 | i
CCOC(=O)N1CCN(S(=O)(=O)N2CCCC(C(=O)NCc3ccc(C)cc3)C2)CC1 (stereo not given) | / | / | / | -1 | /
COc1ccccc1-c1cc(-c2ccccc2)nc(SCC(=O)O)c1C#N | -2 | / | -11 | -5 | i
COC(=O)c1ccc(N)cc1O | 2 | -5 | 6 | 4 | i
O=C(Nc1cccc(S(=O)(=O)NC2=NCCC2)c1)c1cc(-c2ccco2)nc2ccccc12 | 90* | / | 41 | -28 | +
COc1ccc(NC(=S)N(Cc2ccc(C(=O)O)cc2)Cc2ccc(OC)c(OC)c2)cc1 | 91* | -1 | 5 | -10 | +
O=C(/C=C/NCc1cccnc1)c1ccc(-c2ccccc2)cc1 | -6 | / | -60 | -53 | i
O=C(CCn1ccnc1)Nc1cc(Cl)ccc1O | 4 | / | 40 | -3 | i
O=C(COc1ccccc1C(=O)Nc1ccccc1)c1ccc(Br)cc1 | -7 | 10* | 4 | 5 | i
CCC(Sc1ccc2nnc(-c3ccc(OC)c(OC)c3)n2n1)C(=O)O (stereo not given) | -1 | -1 | 60* | 11 | i
Cc1ccc(S(=O)(=O)NCc2ccc3c(c2)cc(C)n3C)cc1 | 58* | -1 | -2 | 35 | +
O=C(Nc1ccc(-n2nncc2-c2ccco2)cc1)c1cc2ccccc2oc1=O | 61* | -2 | 31 | -3 | i
SMILES | eIF4H FP inh | Efa HMGR inh | PHOSPHO1 inh | PABP1 MLLE inh | PABP FP inh
COc1ccc(OCc2cc(C(=O)N(C)C3CCOCC3)no2)c2ccccc12 | -8 | / | 62* | 6 | i
CCC(=O)N(C)C[C@@H]1Oc2ncc(Br)cc2C(=O)N([C@@H](C)CO)C[C@H]1C | / | / | / | 9 | /
CCOc1ccc2nc3sc(C(=O)N4CCN(C)CC4)c(N)c3cc2c1 | 15 | -4 | -16 | 4 | i
Cc1[nH]c(=O)cc2ccccc12 | 1 | -8 | 94* | -115 | i
N#Cc1c(-c2ccco2)ccn(Cc2cccc(F)c2)c1=O | 70* | 6 | 16 | -2 | +
NC(=O)c1ccc(NC(=O)CN2CCN(C(=O)c3ccco3)CC2)cc1 | -3 | / | 22 | -5 | i
O=C(NC1CCCCCC1)C1CCC(=O)N(Cc2ccccc2F)C1 (stereo not given) | 3 | / | 2 | 1 | i
COc1ccc(NC(=O)c2ccc(COCC(F)(F)C(F)F)cc2)cc1OC | -6 | -12 | -10 | 13 | i
COc1ccc(CN2C(=O)c3cccc4cccc2c34)cc1F | 11 | / | 7 | 4 | i
COc1cc(C2C(C#N)=C(N)N(c3cccnc3)C3=C2C(=O)CCC3)ccc1O (stereo not given) | 51* | -4 | 38 | 0 | +
NC(=S)NNC(=O)c1cccc(Br)c1 | -1 | 17* | -31 | / | i
O=C1CC(NC(=O)C(F)(F)F)=NN1c1ccccc1 | + | -2 | 20 | 4 | +
Nc1cc2c3c(cccc3c1)C(=O)N(CCN1CCCC1)C2=O | 114* | / | 1 | 74 | +
CCCN1CCN(C(=O)c2c(Cl)cnn2C)CC1 | -1 | / | 22 | -4 | i
CCCCn1c(SCC(=O)N2CCN(c3ccccc3)CC2)nc2ccsc2c1=O | -1 | -3 | 78* | -16 | i
CN1CCc2c(sc3c2C(=O)NC(c2ccco2)N3)C1 (stereo not given) | 50 | -7 | 9 | -23 | i
CCOC(=O)c1c(NC(=O)C2CCCO2)sc(C(=O)OC(C)(C)C)c1C (stereo not given) | 3 | 0 | 83* | 32 | i
Cc1noc(C)c1S(=O)(=O)N(C)C[C@H]1Oc2c(NS(=O)(=O)c3cn(C)cn3)cccc2C(=O)N([C@H](C)CO)C[C@@H]1C | / | / | / | 1 | /
Cc1ccc(-n2c(SCc3cc(=O)n4ccsc4n3)nnc2-c2cccnc2)c(C)c1 | 60* | -1 | 61* | -47 | i
Cc1ccc(N(CC(=O)NCc2ccc(F)cc2)S(=O)(=O)c2c(C)nn(C)c2C)cc1 | -6 | / | 62* | 1 | i
CC1(C)S/C(=N/N=C/c2ccco2)NC1=O | ? | -7 | 1 | -21 | +
O=C1c2ccccc2NC(c2ccccn2)N1c1ccccc1F (stereo not given) | -2 | -9 | -1 | 1 | i
COc1cc(/C=N/NC(=O)c2ccncc2)c([N+](=O)[O-])cc1OC | 4 | / | 33 | 4 | i
Cc1cc(C)nc(SCc2ccc(Cl)cc2)n1 | -7 | / | 24 | 6 | i
COc1ccccc1C(=O)NC(=O)CSc1nc(C)cs1 | / | / | / | 18 | /
CCc1cccc(NS(=O)(=O)c2ccc3c(c2)oc(=O)n3C)c1 | -10 | 1 | 68* | 4 | i
O=c1[nH]c(=S)[nH]c2c1C(c1ccc(Br)cc1)c1c([nH]c(=S)[nH]c1=O)O2 | 83* | / | 44 | 38 | +
COc1ccc(NC(=O)C2CCN(C(=O)Nc3ccccc3)CC2)cc1S(=O)(=O)N(C)C | / | / | / | 1 | /
